Source: PubChem BioAssay (NCATS)
Records with an inconclusive call do not appear. Entries that show only a call come without a potency. Active and inactive are the calls of the source. Unless noted, calls follow the shape of the full dose curve.

Legend:
[1] = qHTS for Inhibitors of the Functional Ribonucleoprotein Complex (vRNP) of Lassa (LASV) Arenavirus: LASV Primary Screen - GLuc reporter signal (AID 1347082; calls by dose curve; tested in HEK293 reporter line; also: nearly all actives have a fitted effect of over 60% in size; also: potency is read from the fitted curve at half-maximal effect)
[2] = biological target: Nucleoprotein (Lymphocytic choriomeningitis virus (strain Armstrong)) (UniProt P09992); assay: qHTS for Inhibitors of the Functional Ribonucleoprotein Complex (vRNP) of Lymphocytic Choriomeningitis Arenaviruses (LCMV): LCMV Primary Screen - GLuc reporter signal (AID 1347086); also: nearly all actives have a fitted effect of over 70% in size
[3] = Primary qHTS for inhibitors of SARS-S pseudo-typed particle cell entry (AID 1479145); also: nearly all actives have a fitted effect of over 45% in size
[4] = Primary qHTS for Huh7 cytotoxicity: counterscreen for inhibitors of MERS-S pseudotyped particle cell entry (AID 1479147); details: outcome: dose series up to 57.1 µM unless noted
[5] = Primary qHTS for Vero E6 cytotoxicity: counterscreen for inhibitors of SARS-S pseudo-typed particle cell entry (AID 1479150); details: outcome: dose series up to 57.1 µM unless noted
[6] = Cytotoxicity counterscreen for inhibitors of SARS-CoV-2 cell entry (AID 1645845); also: nearly all actives have a fitted effect of over 50% in size
Method in brief: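 After a 15 min room-temperature ATPLite 1step step, luminescence reflected ATP remaining in HEK293-ACE2 cells exposed to compound for 1 h plus 48 h at 37 C, with percent activity set by cell and no-cell controls.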

[7] = Primary qHTS to identify inhibitors of SARS-CoV-2 cell entry (AID 1645846); details: activity change, negative = inhibition: at 57.1 µM (top of the series) unless noted; also: nearly all actives have a fitted effect of over 45% in size; also: potency is read from the fitted curve at half-maximal effect
Method in brief: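 Using luciferase-reporting pseudoviruses carrying Wuhan-Hu-1 spike, the screen tracks entry into stably ACE2-expressing cells over 48 hr. Activity is expressed relative to spike particles versus particles lacking any fusion protein.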

[8] = Primary qHTS for inhibitors of MERS-S pseudo-typed particle cell entry (AID 1479149); also: nearly all actives have a fitted effect of over 60% in size
[9] = qHTS for Inhibitors of the Functional Ribonucleoprotein Complex (vRNP) of Lassa (LASV) Arenavirus: Viability assay - alamar blue signal for LASV Primary Screen (AID 1347083; calls by dose curve; tested in HEK293 reporter line; also: nearly all actives have a fitted effect of over 80% in size; also: potency is read from the fitted curve at half-maximal effect)
[10] = qHTS profiling of the MIPE4 collection as inhibitors of Plasmodium falciparum (3D7) proliferation (AID 743344; call rule not given here); details: P. falciparum 3D7 in erythrocytes, SYBR Green DNA fluorescence, 72 h; at 28.5 µM (top of the series) unless noted
Method in brief: (§1)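 Parasite DNA was quantified by SYBR Green I fluorescence (ex 485, em 535 nm) after overnight lysis in saponin/Triton buffer at room temperature. Cultures at 0.3% parasitemia and 2.5% hematocrit were first exposed to compound for 72 h at 37 C; signals were normalised to artemisinin (0.29 uM) and vehicle wells.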

[11] = qHTS profiling of the MIPE4 collection as inhibitors of Plasmodium falciparum (DD2) proliferation (Rep 2) (AID 743346; call rule not given here); details: P. falciparum Dd2 in erythrocytes, SYBR Green DNA, 72 h; at 28.5 µM (top of the series) unless noted
Method in brief: as §1

[12] = biological target: Alpha-galactosidase (Coffea arabica) (UniProt Q42656); assay: Counterscreen for Glucocerebrosidase Inhibitors: qHTS Assay for Coffee Bean alpha-Galactosidase at pH 4.5 (AID 957; active = well fitted curve in the direction sought with a large enough effect; an effect the other way counts as inactive or inconclusive)
Method in brief: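 Fluorogenic qHTS at pH 4.5 (citrate buffer with Tween-20): 2 nM enzyme, 80 uM 4-MU-alpha-galactoside substrate, compound titrated 0.7 nM to 77 uM, 20 min room temperature. Glycine/NaOH stop; 4-MU read Ex 365/Em 440; Hill-equation AC50 against no-enzyme and enzyme controls.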

[13] = biological target: Alpha-galactosidase (Coffea arabica) (UniProt Q42656); assay: Counterscreen for Glucocerebrosidase Inhibitors: qHTS Assay for Coffee Bean alpha-Galactosidase at pH 5.9 (AID 998; active = well fitted curve in the direction sought with a large enough effect; an effect the other way counts as inactive or inconclusive)
Method in brief: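 In 50 mM citric acid pH 5.9 with 0.005% Tween-20, coffee bean enzyme hydrolyses 80 uM 4-MU alpha-D-galactopyranoside over 20 min at RT. Activity is normalized to controls; AC50 comes from Hill-modelled concentration-response data.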

[14] = Validation screen for inhibitors of Lassa infection (AID 463096); also: potency is read from the fitted curve at half-maximal effect
[15] = Inducers of the Endoplasmic Reticulum Stress Response (ERSR) in human glioma: Validation (AID 504836; active = well fitted curve in the direction sought with a large enough effect; an effect the other way counts as inactive or inconclusive)
Method in brief: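 Stably transfected U87-MG human glioma cells carrying a GRP78-based luminescent sensor were seeded at 1000 cells/well, pin-dosed with compounds and incubated 16 h. Luciferase reagent was then added, and end-point luminescence was read after 10 min at room temperature.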

[16] = VSVG counterscreen qHTS to identify inhibitors of SARS-CoV-2 cell entry (AID 1645847); also: potency is read from the fitted curve at half-maximal effect; nearly all actives have a fitted effect of over 65% in size
Method in brief: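 Entry of VSV-G pseudotyped particles into human ACE2-expressing HEK293 cells was measured by luciferase luminescence 48 h after infection, with compound added 1 h beforehand.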

[17] = biological target: Rap guanine nucleotide exchange factor 3 (Homo sapiens) (UniProt O95398); assay: Confirmatory qHTS for agonist of cAMP-regulated guanine nucleotide exchange factor 3 (EPAC1) (AID 1645881; active = well fitted curve in the direction sought with a large enough effect; an effect the other way counts as inactive or inconclusive;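 also: EPAC1 catalysed release of BODIPY-GDP from Rap1B seen as fluorescence loss; nearly all actives have a fitted effect of over 75% in size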)
[18] = biological target: Rap guanine nucleotide exchange factor 4 (Homo sapiens) (UniProt Q8WZA2); assay: Confirmatory qHTS for agonist of cAMP-regulated guanine nucleotide exchange factor 4 (EPAC2) (AID 1645884; active = well fitted curve in the direction sought with a large enough effect; an effect the other way counts as inactive or inconclusive;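 also: nucleotide exchange releases bodipy-GDP from Rap1 and this lowers its fluorescence; nearly all actives have a fitted effect of over 65% in size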)
[19] = biological target: Rap guanine nucleotide exchange factor 4 (Homo sapiens) (UniProt Q8WZA2); assay: Confirmatory qHTS for antagonist of cAMP-regulated guanine nucleotide exchange factor 4 (EPAC2) (AID 1645885; active = well fitted curve in the direction sought with a large enough effect; an effect the other way counts as inactive or inconclusive; also: nearly all actives have a fitted effect of over 25% in size)
[20] = biological target: Rap guanine nucleotide exchange factor 3 (Homo sapiens) (UniProt O95398); assay: Counterscreen qHTS for antagonist of cAMP-regulated guanine nucleotide exchange factor 3 (EPAC1) (AID 1645888; active = well fitted curve in the direction sought with a large enough effect; an effect the other way counts as inactive or inconclusive;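 also: fluorescence loss as bound BODIPY-GDP is released from Rap1B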)
Method in brief: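 Measured: fluorescence of BODIPY-GDP bound to Rap1B, which falls as exchange proceeds. Conditions include 50 uM competing GDP, 5 and 30 min reads, and a later cAMP challenge for antagonist detection.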

Nucleoprotein (Lymphocytic choriomeningitis virus (strain Armstrong)), sequence (P09992 whole entry, looked up): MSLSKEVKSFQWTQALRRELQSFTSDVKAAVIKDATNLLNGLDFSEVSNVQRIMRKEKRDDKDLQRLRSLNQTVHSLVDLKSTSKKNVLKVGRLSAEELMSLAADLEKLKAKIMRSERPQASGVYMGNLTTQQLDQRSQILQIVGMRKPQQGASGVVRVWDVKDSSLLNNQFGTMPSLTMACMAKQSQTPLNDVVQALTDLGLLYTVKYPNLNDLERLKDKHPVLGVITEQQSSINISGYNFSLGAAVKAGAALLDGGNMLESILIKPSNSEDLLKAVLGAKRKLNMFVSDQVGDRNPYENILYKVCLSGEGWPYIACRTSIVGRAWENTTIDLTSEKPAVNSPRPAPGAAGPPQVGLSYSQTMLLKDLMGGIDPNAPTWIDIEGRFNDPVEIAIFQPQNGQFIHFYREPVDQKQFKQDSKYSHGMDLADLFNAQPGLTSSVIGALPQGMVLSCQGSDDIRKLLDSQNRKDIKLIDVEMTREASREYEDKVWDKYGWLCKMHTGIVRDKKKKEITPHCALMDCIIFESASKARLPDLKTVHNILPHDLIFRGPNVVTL
Alpha-galactosidase (Coffea arabica), sequence (Q42656 whole entry, looked up): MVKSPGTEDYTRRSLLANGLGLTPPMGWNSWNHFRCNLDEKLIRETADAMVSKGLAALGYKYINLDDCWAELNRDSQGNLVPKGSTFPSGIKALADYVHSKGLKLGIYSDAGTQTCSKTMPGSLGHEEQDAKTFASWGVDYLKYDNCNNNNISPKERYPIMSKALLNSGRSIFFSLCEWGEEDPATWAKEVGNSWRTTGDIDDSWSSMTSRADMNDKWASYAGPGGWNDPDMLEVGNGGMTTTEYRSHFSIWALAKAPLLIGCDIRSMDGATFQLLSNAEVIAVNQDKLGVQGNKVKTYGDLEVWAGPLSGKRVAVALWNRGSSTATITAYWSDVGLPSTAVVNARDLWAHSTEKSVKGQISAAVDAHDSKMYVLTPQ
Rap guanine nucleotide exchange factor 4 (Homo sapiens), sequence (Q8WZA2 whole entry, looked up): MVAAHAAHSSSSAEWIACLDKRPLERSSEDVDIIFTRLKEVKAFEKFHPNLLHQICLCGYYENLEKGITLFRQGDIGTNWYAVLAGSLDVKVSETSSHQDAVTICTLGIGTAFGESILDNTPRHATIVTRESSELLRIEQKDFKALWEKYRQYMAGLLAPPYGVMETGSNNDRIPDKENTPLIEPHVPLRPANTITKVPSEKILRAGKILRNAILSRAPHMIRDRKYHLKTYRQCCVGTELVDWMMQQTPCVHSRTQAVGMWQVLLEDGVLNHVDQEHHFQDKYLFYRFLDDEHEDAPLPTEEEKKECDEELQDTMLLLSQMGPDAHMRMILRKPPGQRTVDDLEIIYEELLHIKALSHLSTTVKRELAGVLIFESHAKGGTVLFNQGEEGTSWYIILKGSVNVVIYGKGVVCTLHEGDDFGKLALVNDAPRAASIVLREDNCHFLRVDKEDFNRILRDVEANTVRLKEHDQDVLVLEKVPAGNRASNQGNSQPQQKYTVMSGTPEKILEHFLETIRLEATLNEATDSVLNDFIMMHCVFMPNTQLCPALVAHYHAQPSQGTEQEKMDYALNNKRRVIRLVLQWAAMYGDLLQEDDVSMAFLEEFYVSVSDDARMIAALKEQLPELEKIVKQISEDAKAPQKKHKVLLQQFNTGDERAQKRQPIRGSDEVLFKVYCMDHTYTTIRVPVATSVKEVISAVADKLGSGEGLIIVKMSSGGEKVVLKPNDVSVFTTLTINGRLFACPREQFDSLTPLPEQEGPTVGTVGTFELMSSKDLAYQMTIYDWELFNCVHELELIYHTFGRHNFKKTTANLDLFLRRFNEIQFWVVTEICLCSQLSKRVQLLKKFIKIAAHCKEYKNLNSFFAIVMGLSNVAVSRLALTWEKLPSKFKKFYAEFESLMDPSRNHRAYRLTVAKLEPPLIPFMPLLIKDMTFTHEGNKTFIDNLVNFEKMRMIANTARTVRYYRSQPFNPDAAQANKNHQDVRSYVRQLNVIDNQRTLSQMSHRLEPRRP
Rap guanine nucleotide exchange factor 3 (Homo sapiens), sequence (O95398 whole entry, looked up): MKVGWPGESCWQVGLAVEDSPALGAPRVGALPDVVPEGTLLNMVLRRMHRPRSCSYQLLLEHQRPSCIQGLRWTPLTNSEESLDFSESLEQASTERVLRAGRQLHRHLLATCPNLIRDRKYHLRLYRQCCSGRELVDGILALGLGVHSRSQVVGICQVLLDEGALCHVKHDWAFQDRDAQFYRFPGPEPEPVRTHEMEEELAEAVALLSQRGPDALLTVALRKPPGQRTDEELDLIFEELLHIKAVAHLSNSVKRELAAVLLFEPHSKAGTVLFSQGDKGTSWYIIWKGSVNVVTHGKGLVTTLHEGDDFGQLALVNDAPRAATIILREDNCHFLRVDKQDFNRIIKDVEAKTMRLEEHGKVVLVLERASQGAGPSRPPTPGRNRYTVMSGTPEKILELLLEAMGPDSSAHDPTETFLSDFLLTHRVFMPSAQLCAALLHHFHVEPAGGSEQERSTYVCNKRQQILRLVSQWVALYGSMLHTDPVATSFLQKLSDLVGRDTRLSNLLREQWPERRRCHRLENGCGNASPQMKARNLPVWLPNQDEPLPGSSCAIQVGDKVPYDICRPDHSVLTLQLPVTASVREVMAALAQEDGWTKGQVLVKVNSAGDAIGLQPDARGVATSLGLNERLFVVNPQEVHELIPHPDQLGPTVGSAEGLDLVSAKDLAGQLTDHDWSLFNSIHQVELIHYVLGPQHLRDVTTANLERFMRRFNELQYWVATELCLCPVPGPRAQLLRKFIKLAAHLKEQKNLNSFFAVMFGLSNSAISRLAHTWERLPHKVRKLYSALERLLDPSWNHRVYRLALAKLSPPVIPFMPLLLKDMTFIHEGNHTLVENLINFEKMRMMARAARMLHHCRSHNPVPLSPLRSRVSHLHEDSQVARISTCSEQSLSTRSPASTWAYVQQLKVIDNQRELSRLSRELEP

For `CC(C)(C)c1nc(-c2cccc(NS(=O)(=O)c3c(F)cccc3F)c2F)c(-c2ccnc(N)n2)s1`, the Potency [1] was “inactive”, the Potency [2] was “inactive” and the Potency [3] was “inactive”. For the same compound, the outcome [4] was “inactive”, the outcome [5] was “inactive” and the Potency [6] was “inactive”. The Potency [7] was 28.2 µM (active).
In the case of `CCc1cccc(CC)c1NC(=O)N1Cc2[nH]nc(NC(=O)c3ccc(N4CCN(C)CC4)cc3)c2C1`, the Potency [1] was “inactive”, the Potency [2] was “inactive” and the Potency [6] was “inactive”.
With `Nc1ccn([C@@H]2O[C@H](CO)[C@@H](O)[C@H]2O)c(=O)n1` the Potency [1] was “inactive”, the Potency [2] was “inactive” and the outcome [4] was “inactive”. The Potency [8] was “inactive”, the outcome [5] was “inactive” and the activity change, negative = inhibition [7] was -8.54%.
For `COc1cc2c(cc1O)CCC1C2CC[C@@]2(C)C1CC[C@@H]2O` (stereo not given in full), the Potency [9] was 5.44 µM (active).
With `Cc1ncnc2nc[nH]c12` the Potency [9] was 1.58 µM (active).
With `COc1ccc2c3c1OC1C[C@@H](O)C=C[C@@]31CCN(C)C2` (stereo not given in full) the parasite growth, % of DMSO control [10] was 89.5%, the parasite growth, % of control (lower = inhibition) [11] was 65.2% and the Potency [1] was “inactive”.
In the case of `CC(=O)OC1C(O)C(C)OC(OC2C(OC(=O)C3CCC4C(C3)OC3(CC(OC(=O)/C=C/c5ccccc5)C(C)CO3)C43CO3)OC(C)C(O)C2OC(C)=O)C1O` (stereo not given), the Potency [9] was 0.178 µM (active).
For `N=C(N)c1ccc(OCCCCCOc2ccc(C(=N)N)cc2)cc1` (tested in a mixture with another compound), the outcome [12] was “inactive”, the outcome [13] was “inactive” and the Potency [14] was “inactive”. For the same compound, the outcome [15] was “inactive” and the Potency [1] was 7.08 µM (active).
In the case of `COc1ccc(NC(=O)c2ccc(-c3ccc(-c4noc(C)n4)cc3C)cc2)cc1N1CCN(C)CC1`, the outcome [12] was “inactive”, the outcome [13] was “inactive” and the Potency [14] was 7.94 µM (active). For the same compound, the outcome [15] was “inactive” and the Potency [1] was “inactive”.
In the case of `O=C(O)C=Cc1ccc(O)c(O)c1`, the Potency [9] was 43.2 µM (active).
For `C[C@]12CC[C@H](O)CC1=CCC1C2CC[C@]2(C)C(n3cnc4ccccc43)=CCC12` (stereo not given in full), the Potency [1] was “inactive” and the Potency [6] was “inactive”.
For `CCCCCCC/C=C/C=O`, the Potency [9] was “inactive”.
With `COC(=O)Nc1nc2ccc(C(=O)c3ccc(F)cc3)cc2[nH]1` the Potency [1] was “inactive”, the Potency [6] was “inactive” and the Potency [7] was 1.26 µM (active). The Potency [16] was 961 nM (active).
With `COc1cc2c(cc1OC)-c1c(OC)c(OC)cc3c1C(C2)N(C)CC3` (stereo not given) the Potency [1] was “inactive”, the outcome [17] was “inactive” and the outcome [18] was “inactive”. For the same compound, the Potency [19] was “inactive” and the outcome [20] was “inactive”.
